Experimental data taken from PubChem BioAssay.
Values joined by “and” are separate entries in the source; they are usually repeats but may differ in a detail not shown here. Equal entries are not always repeated. The source holds several records for some structures; these can differ, active in one and inactive in another. Active and inactive are the calls of the source.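 The calls were made as follows, unless noted: active = compounds whose cell count with miR-34 switched on is under 0.7 times the count with it off; inactive = the rest.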

Tests used:
[1] = P. berghei load reduction in hepatocytes – cell-based, HepG2, luciferase luminescence, HepG2 viability, primary screen (AID 624349; in the data active = parasite load remaining mostly below about 12%, no sharp cut-off; inactive = mostly above about 10%;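 also: 100% = mean of DMSO negative control wells on the same plate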); conditions: P. berghei liver stage in HepG2, luciferase luminescence, concentration not given here; parasite load remaining: stronger effect = lower value; viability: measured here: HepG2 viability without parasites
[2] = viability loss with induced miR-34 in A549 – imaging, A549 dox-inducible miR-34, nuclei and caspase counts, primary screen (AID 1347080); conditions: A549 miR-34 inducible, Hoechst nuclei count, 48 h
[3] = compounds altering HSF1 focus formation in cells – imaging, Selleck Cancer Library (AID 1347162; in the data active = plate-normalised HSF1 focus index below about 0.46); conditions: human cells, HSF1 nuclear foci imaging, at 10 µM; SSMD: measured here: HSF1 foci SSMD mean; cell count: measured here: cell number; plate-normalised HSF1 focus index: stronger effect = lower value
[4] = MELAS cybrid and Rieske KO viability enhancers – cell-based, MELAS cybrids, Rieske KO mouse fibroblasts, CellTiter-Glo, primary screen (AID 1508586;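 active = mean z-score across replicates of 1.96 or higher in either the MELAS or the Rieske mutant cell line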;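 also: z relative to plate mean and SD of compound and empty wells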); conditions: low glucose
[5] = compounds altering viability of human ES cells (AID 493140; call rule not given here;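 also: cells exposed to compounds for four days before counting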); conditions: human embryonic stem cell survival screen; stronger effect = higher value
[6] = chitosan synthesis blockers in C. neoformans – flow cytometry, Cibacron Brilliant Red staining (AID 1347148; call rule not given here;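 also: compound exposure lasted three days at 37 degrees C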); conditions: Cryptococcus neoformans chitosan, stronger effect = lower value; at 10 µM unless noted
[7] = compounds altering circadian rhythm period length – cell-based, LOPAC library, luminescence reporter (AID 2774; call rule not given here;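 also: values are relative to mean of DMSO wells on each plate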); conditions: circadian reporter cells, at 7 µM, actives lie on both sides
[8] = test system: Hepatitis C virus NS3 helicase; assay: blockers of NS3h binding to ssDNA – biochemical, fluorescence polarization, LOPAC1280 library, primary screen (AID 687035; in the data active = inhibition above about 37%); conditions: Purified HCV NS3 helicase, Cy5-dT15 ssDNA binding fluorescence polarization; stronger effect = higher value; concentration not given here
[9] = compounds altering Cy5-DNA-NS3h complex signal – biochemical, LOPAC1280, artefact control for HCV NS3 helicase inhibitor project (AID 687037; call rule not given here); conditions: Cy5-DNA-NS3h complex fluorescence interference counterscreen
[10] = blockers of cellular phospholipid synthesis – cell-based, LOPAC library, screen 4, primary screen (AID 1347384; call rule not given here); conditions: animal cells, phospholipid biosynthesis inhibition screen; at 10 µM
[11] = galactose survival enhancers in mitochondrial complex I cybrids – cell-based, galactose medium, ATP luminescence, primary screen (AID 1645843;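 active = z-score of at least 1.8 in each of two replicates, scored against plate mean and spread of sample wells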;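 also: positive z means more ATP and so rescue of galactose-driven cybrid death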); conditions: complex I mutant cybrid cells, 72 h, stronger effect = higher value
[12] = stronger effect = lower value, cell number ratio, induced over uninduced
[13] = measured here: relative caspase fold change +Dox/-Dox
[14] = measured here: total cells with miR-34 induction, stronger effect = lower value
[15] = measured here: total cells without miR-34 induction
[16] = MELAS cybrid survival, CellTiter-Glo 48 h, stronger effect = higher value
[17] = Rieske KO mouse fibroblast survival, CellTiter-Glo 72 h

For Nc1ccc2ncnc(NCCc3ccc(Oc4ccccc4)cc3)c2c1, the parasite load remaining [1] was 1.5% (active), the viability [1] was 70.6% and the fold change [2, 12] was 0.738 (inactive) and 0.708 (inactive) and 0.683 (active). The fold change [2, 13] was 1.4 and 1.31 and 3.23, the cell count [2, 14] was 2180 and 3030 and 5480 and the cell count [2, 15] was 2950 and 4280 and 8020. For the same compound, the SSMD [3] was -5.88, the cell count [3] was 2600 and the plate-normalised HSF1 focus index [3] was 0.65 (inactive). For the same compound, the z-score [4, 16] was -0.305 (inactive) and the z-score [4, 17] was -0.135.

With CCCCCCCC(=O)OC[C@H](CO)OC(=O)CCCCCCC the survival [5] was 75.3 (inactive), the fold change [2, 12] was 1 (inactive) and 1.04 (inactive) and the fold change [2, 13] was 1.36 and 0.811. The cell count [2, 14] was 5210 and 5590, the cell count [2, 15] was 5190 and 5400 and the fold fluorescence [6] was 6.5 (inactive).

For CCCCCC#CCC#CCC#CCC#CCCCC(=O)O, the survival [5] was 87.3 (inactive), the fold change [2, 12] was 0.956 (inactive) and 0.974 (inactive) and the fold change [2, 13] was 1.11 and 0.98. For the same compound, the cell count [2, 14] was 5420 and 5670, the cell count [2, 15] was 5670 and 5820 and the fold fluorescence [6] was 5.73 (inactive).

In the case of CCCCC[C@H](O)/C=C/C1=C(CCCCCCC(=O)O)C(=O)CC1, the survival [5] is reported as 68.1 (inactive), the fold change [2, 12] is reported as 0.976 (inactive) and 0.956 (inactive) and the fold change [2, 13] is reported as 1.34 and 1.33. The cell count [2, 14] was 6120 and 6210, the cell count [2, 15] was 6270 and 6500 and the fold fluorescence [6] was 3.81 (inactive).

In the case of CC/C=C\C/C=C\C/C=C\C/C=C\C/C=C\C/C=C\CCC(=O)O, the survival [5] is reported as 81.3 (inactive), the fold change [2, 12] is reported as 0.965 (inactive) and 0.982 (inactive) and the fold change [2, 13] is reported as 0.949 and 0.678. For the same compound, the cell count [2, 14] was 5660 and 5960, the cell count [2, 15] was 5860 and 6070 and the fold fluorescence [6] was 4.24 (inactive).

With COc1ccc(C(=O)NCc2cccnc2)cc1C(=O)NCc1cccnc1 the period change [7] was -0.05 h (inactive), the survival [5] was 25.1 (inactive) and the parasite load remaining [1] was 27.2% (inactive) and 91.5% (inactive) and 35% (inactive). For the same compound, the viability [1] was 71% and 87.7% and 69.5%, the inhibition [8] was -2% (inactive) and the fluorescence ratio (interference) [9] was 1 (inactive). For the same compound, the fold change [2, 12] was 0.938 (inactive) and 0.931 (inactive) and 0.857 (inactive), the fold change [2, 13] was 1.32 and 2 and 1.31 and the cell count [2, 14] was 10400 and 9270. For the same compound, the cell count [2, 15] was 11100 and 9960 and 10800, the outcome [10] was “inactive” and the z-score [4, 16] was 0.681 (inactive) and 0.373 (inactive). For the same compound, the z-score [4, 17] was 0.414 and 0.0826 and the z-score [11] was 0.09 (inactive) and 0.34 (inactive).

With CCCCC[C@H](O)/C=C/[C@H]1C=CC(=O)[C@@H]1C/C=C\CCCC(=O)O the survival [5] was 122 (inactive), the fold change [2, 12] was 0.976 (inactive) and 0.946 (inactive) and the fold change [2, 13] was 1.27 and 1.82. The cell count [2, 14] was 5740 and 5500, the cell count [2, 15] was 5880 and 5820 and the fold fluorescence [6] was 4.51 (inactive).

In the case of COC(=O)C1=C(C)NC(C)=C(C(=O)OC2CCCN(Cc3ccccc3)C2)C1c1cccc([N+](=O)[O-])c1 (stereo unspecified), the fold change [2, 12] is reported as 1.82 (inactive) and 1.04 (inactive), the fold change [2, 13] is reported as 0.615 and 0.533 and the cell count [2, 14] is reported as 3920 and 6890. The cell count [2, 15] was 2160 and 6660, the outcome [10] was “inactive” and the z-score [4, 16] was -0.438 (inactive). The z-score [4, 17] was -0.0848 and the z-score [11] was -1.88 (inactive).

In the case of COc1ccccc1N1CCN(CCCCNC(=O)c2ccc3ccccc3c2)CC1, the period change [7] is reported as 0.185 h (inactive), the parasite load remaining [1] is reported as 110% (inactive) and 55% (inactive) and the viability [1] is reported as 97.7% and 74.2%. The inhibition [8] was -1% (inactive), the fluorescence ratio (interference) [9] was 1 (inactive) and the fold change [2, 12] was 1.04 (inactive) and 0.819 (inactive). For the same compound, the fold change [2, 13] was 1.41 and 1.7, the cell count [2, 14] was 7170 and 7370 and the cell count [2, 15] was 6900 and 9000. For the same compound, the outcome [10] was “inactive”, the z-score [4, 16] was -0.843 (inactive) and the z-score [4, 17] was 0.134. The z-score [11] was -0.51 (inactive).

In the case of O=C(O)CCC/C=C\CC1C2CCC(O2)C1CNNC(=O)Nc1ccccc1 (stereo unspecified), the survival [5] is reported as 88.6 (inactive), the fold change [2, 12] is reported as 0.964 (inactive) and 0.895 (inactive) and the fold change [2, 13] is reported as 1.45 and 1.09. The cell count [2, 14] was 5700 and 5510, the cell count [2, 15] was 5910 and 6160 and the fold fluorescence [6] was 4.39 (inactive).

In the case of CCCCC/C=C\C/C=C\CCCCCCCC(=O)O, the survival [5] is reported as 55.7 (inactive), the fold change [2, 12] is reported as 0.973 (inactive) and 1.02 (inactive) and the fold change [2, 13] is reported as 1.17 and 0.947. The cell count [2, 14] was 6220 and 5980, the cell count [2, 15] was 6400 and 5840 and the fold fluorescence [6] was 4.86 (inactive).

For CCCCC/C=C\C/C=C\C/C=C\CCCCCCC(=O)O, the survival [5] was 92.4 (inactive), the fold change [2, 12] was 1.02 (inactive) and 1.05 (inactive) and the fold change [2, 13] was 1.28 and 1.4. For the same compound, the cell count [2, 14] was 5830 and 6270, the cell count [2, 15] was 5710 and 6000 and the fold fluorescence [6] was 4.94 (inactive).

For CC/C=C\C/C=C\C/C=C\CCCCCCCC(=O)O, the survival [5] was 92.8 (inactive), the fold change [2, 12] was 0.97 (inactive) and 0.988 (inactive) and the fold change [2, 13] was 1.3 and 0.691. The cell count [2, 14] was 6070 and 5710, the cell count [2, 15] was 6250 and 5780 and the fold fluorescence [6] was 4.4 (inactive).

For CCCCCCCC/C=C\C/C=C\C/C=C\CCCC(=O)O, the survival [5] was 69.8 (inactive), the fold change [2, 12] was 0.997 (inactive) and 0.986 (inactive) and the fold change [2, 13] was 1.14 and 0.749. For the same compound, the cell count [2, 14] was 6200 and 5590, the cell count [2, 15] was 6220 and 5670 and the fold fluorescence [6] was 4.51 (inactive).

With CCCCCCCC/C=C\CCCCCCCC(=O)OC[C@H](CO)OC(C)=O the survival [5] was 98.6 (inactive), the fold change [2, 12] was 0.972 (inactive) and 0.952 (inactive) and the fold change [2, 13] was 0.87 and 0.868. For the same compound, the cell count [2, 14] was 6120 and 5660, the cell count [2, 15] was 6290 and 5950 and the fold fluorescence [6] was 5.82 (inactive).

In the case of CC(C)NC[C@H](O)c1ccc(O)c(O)c1, the period change [7] is reported as 0.03 h (inactive), the parasite load remaining [1] is reported as 71.3% (inactive) and the viability [1] is reported as 68.4%. For the same compound, the inhibition [8] was 3% (inactive) and -5% (inactive), the fluorescence ratio (interference) [9] was 1 (inactive) and 0.9 (inactive) and the fold change [2, 12] was 1.16 (inactive) and 1.1 (inactive) and 0.953 (inactive). The fold change [2, 13] was 0.694 and 0.901 and 0.646, the cell count [2, 14] was 9390 and 11000 and 9560 and the cell count [2, 15] was 8130 and 10100 and 10000. For the same compound, the outcome [10] was “inactive”, the z-score [4, 16] was -0.508 (inactive) and the z-score [4, 17] was -0.956. For the same compound, the z-score [11] was -1.02 (inactive) and -1.29 (inactive).

For C#CCCCCCCCCCCCCCCCC(=O)O, the survival [5] was 96.8 (inactive), the fold change [2, 12] was 0.987 (inactive) and 1.06 (inactive) and the fold change [2, 13] was 1.49 and 0.91. The cell count [2, 14] was 5840 and 5920, the cell count [2, 15] was 5920 and 5580 and the fold fluorescence [6] was 5.76 (inactive).
